Sequences and labels used below:
T1: HaloTag-ATRX ADD domain (163-292)
T1 chain: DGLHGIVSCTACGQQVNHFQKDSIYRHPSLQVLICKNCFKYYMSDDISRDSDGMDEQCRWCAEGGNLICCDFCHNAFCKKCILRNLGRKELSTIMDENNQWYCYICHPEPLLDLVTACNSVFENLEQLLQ

B1: Unmod H2A variant K G N Y A E R I G A G A P (peptide)
chain: KGNYAERIGAGAP
B2: Unmod H2A variant M A A V L E Y L T A E I L (peptide)
chain: MAAVLEYLTAEIL
B3: Unmod H2A variant R N D E E L N K L L G G V (peptide)
chain: RNDEELNKLLGGV
B4: Unmod H2A variant I L E L A G N A A R D N K (peptide)
chain: ILELAGNAARDNK
B5: Unmod H2A variant D N K K T R I I P R H L Q (peptide)
chain: DNKKTRIIPRHLQ

± gives the standard deviation.

For the first assay, the target named is T1, HaloTag-ATRX ADD domain (163-292). As to the kind of experiment: peptide microarray binding signal (635 nm), min-max normalized on array (fraction of array maximum); higher = stronger binding. Conditions: peptide region: Unmod H2A variant; binder concentration: 50 nM. The gist of the method:
(§1)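 Binding signal is the mean intensity of triplicate spots, min-max scaled within each library. Histone 13-mer peptide–cellulose conjugates were spotted in triplicate on nitrocellulose with a Cy3 tracer and blocked overnight at 4°C. Probing lasted 1 h at 4°C, either with biotin-labelled HaloTag reader fusions (10 nM to 1 μM) and streptavidin-Alexa Fluor 647 or with rabbit histone antibodies (1:10,000 to 1:2,000) and anti-rabbit Alexa 647. An Axon GenePix 4000B read signal at 635 nm and misprints at 532 nm.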
In the case of B1, the “peptide microarray binding signal” value turned out to be 0.0345 ± 0.0048.

B2: the “peptide microarray binding signal” value came to 0.0107 ± 0.00027.

For the molecule B3, the “peptide microarray binding signal” value is 0.0156 ± 0.00038.

With B4, the “peptide microarray binding signal” value turned out to be 0.048 ± 0.0046.

B5: the “peptide microarray binding signal” value came out at 0.0223 ± 0.0044.

Still in this assay, the particulars now being: peptide region: Unmod H2A variant; binder concentration: 500 nM.
Consider B1, for which the “peptide microarray binding signal” value amounted to 0.0994 ± 0.0054.

As to B2, the “peptide microarray binding signal” value is 0.00667 ± 0.00052.

Turning to B3, the “peptide microarray binding signal” value is 0.0164 ± 0.00093.

Take B4: the “peptide microarray binding signal” value is 0.0752 ± 0.011.

Turning to B5, the “peptide microarray binding signal” value was determined as 0.0112 ± 0.0059.

The target in a further assay is HaloTag-ING2 PHD (mouse Ing2 200-280). The assay is described as above. Particulars: peptide region: Unmod H2A variant; binder concentration: 10 nM. The gist of the method:
as §1
On to B1, for which the “peptide microarray binding signal” value amounted to 0.0206 ± 0.00047.

With B2, the “peptide microarray binding signal” value came to 0.00173 ± 2.1e-05.

For B3, the “peptide microarray binding signal” value is 0.00412 ± 5.7e-05.

For the molecule B4, the “peptide microarray binding signal” value is 0.0242 ± 0.0025.

Consider B5, for which the “peptide microarray binding signal” value came out at 0.00245 ± 9.1e-05.

The same assay, now with this note: peptide region: Unmod H2A variant; binder concentration: 100 nM.
B1: the “peptide microarray binding signal” value is 0.0279 ± 0.0038.

Consider B2, for which the “peptide microarray binding signal” value is 0.000992 ± 2.8e-05.

Turning to B3, the “peptide microarray binding signal” value was determined as 0.00397 ± 0.0011.

With B4, the “peptide microarray binding signal” value came out at 0.0721 ± 0.0091.

With B5, the “peptide microarray binding signal” value was found to be 0.0078 ± 0.0012.

A further assay concerns the target anti-H3K4me3 antibody ab8580. Described as above. Particulars: peptide region: Unmod H2A variant; binder concentration: 1:2,000 dilution. The method, boiled down:
as §1
Consider B1, for which the “peptide microarray binding signal” value amounted to 0.00668 ± 0.0046.

In the case of B2, the “peptide microarray binding signal” value was determined as 0.00829 ± 0.0044.

For the molecule B3, the “peptide microarray binding signal” value amounted to 0.0091 ± 0.00022.

As to B4, the “peptide microarray binding signal” value was determined as 0.0104 ± 0.0051.

Regarding B5, the “peptide microarray binding signal” value stood at 0.000472 ± 9.6e-05.

Staying with this assay, now noted: peptide region: Unmod H2A variant; binder concentration: 1:10,000 dilution.
With B1, the “peptide microarray binding signal” value stood at 0.00953 ± 0.0009.

B2: the “peptide microarray binding signal” value stood at 0.00217 ± 3.9e-05.

For B3, the “peptide microarray binding signal” value is 0.00171 ± 3.3e-05.

As to B4, the “peptide microarray binding signal” value was 0.015 ± 0.0031.

B5: the “peptide microarray binding signal” value was 0.00183 ± 0.00033.

The next assay concerns the target anti-H3K9me3 antibody ab8898. Described as above. Conditions: peptide region: Unmod H2A variant; binder concentration: 1:2,000 dilution. The method, boiled down: as §1
As to B1, the “peptide microarray binding signal” value turned out to be 0.005421 ± 1.8e-05.

With B2, the “peptide microarray binding signal” value is 0.000529 ± 1.3e-05.

For B3, the “peptide microarray binding signal” value came to 0.0018 ± 0.00014.

For the molecule B4, the “peptide microarray binding signal” value was 0.00921 ± 0.0019.

As for B5, the “peptide microarray binding signal” value is 0.000317 ± 2.5e-05.

Staying with this assay, now noted: peptide region: Unmod H2A variant; binder concentration: 1:10,000 dilution.
B1: the “peptide microarray binding signal” value came to 0.00611 ± 0.0016.

Consider B2, for which the “peptide microarray binding signal” value worked out at 0.00075 ± 1.6e-05.

With B3, the “peptide microarray binding signal” value was determined as 0.00259 ± 6.1e-05.

As to B4, the “peptide microarray binding signal” value amounted to 0.0132 ± 0.0022.

Regarding B5, the “peptide microarray binding signal” value came to 0.000923 ± 7.7e-05.
